Bioassay records from PubChem.
NPC1 prom act: activators of NPC1 promoter. Potency, µM (highest dose often 9.22 µM), inactives show top-dose activation, most hits filed as activators. actives 2.4% (n = 320,000). Huh7 NPC1 promoter luciferase reporter, 24 h; also: % of control where 0% means no effect; nearly all actives have a fitted effect of over 60% in size
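Luminescence from an NPC1 promoter-driven luciferase reporter in stably transfected Huh7 cells was measured after 24 h compound treatment at 37 °C, followed by 10 min ambient incubation with luciferase detection reagent.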
Rab9 promoter act: activators of Rab9 promoter. Huh7 Rab9 promoter-luciferase reporter, luminescence, 24 h. AID 485297. actives 2.8% (n = 320,000). Potency, µM (highest dose often 9.22 µM), for inactives: at the highest dose activation, negative = inhibition, actives largely listed as activators; also: % of control where 0% means no effect; nearly all actives have a fitted effect of over 60% in size
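Rab9 promoter-driven luciferase in stably transfected Huh7 cells; 1500 cells/well rested 2 h, exposed to compound in DMSO for 24 h at 37 °C, 5% CO2. Luminescence read 10 min after adding luciferase reagent at ambient temperature.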
ELG1 genotoxic: genotoxicity induction in ELG1-luciferase HEK293T cells. actives 1.3% (n = 330,000). Potency, µM (titrated, usually from 46 µM), without a hit: at the highest dose activity change, positive = activation, actives largely listed as activators. HEK293T ELG1-luciferase reporter, luminescence, 16 h. AID 504466; also: % of control where 0% means no effect; nearly all actives have a fitted effect of over 60% in size
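Reporter readout depends on ELG1 protein level, which increases with genetic stress. After 16 hr compound exposure at 37 °C, luciferase activity was quantified using ONE-Glo.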
SMN2 splice up: increases expression of the SMN2 splice variant | HEK293 SMN2-luciferase splicing reporter, luminescence, 30-36 h | Potency, µM (series often up to 46.1 µM), for the others: at the top dose activity change, positive = activation, hits mostly activators | actives 2.8% (n = 210,000) | AID 1458; also: % of control where 0% means no effect; nearly all actives have a fitted effect of over 55% in size
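HEK293 cells carry an SMN2 minigene-luciferase reporter in which exon 7 inclusion puts luciferase in frame. Cells were seeded at 2000 cells/well, attached for 10-12 hours, then exposed to compounds for 30-36 hours at 37C before ONE-Glo luminescence.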
FLuc modulator: counter-screen for miR-21 project: firefly luciferase inhibitors or activators; P08659; purified FLuc, Km substrates, luminescence inhibition; Potency, µM (series often up to 57.5 µM), inactives show top-dose activity change, negative = inhibition, most hits filed as inhibitors; actives 6.9% (n = 360,000);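 also: plate controls were vehicle for no effect and reference inhibitor for full effect; nearly all actives have a fitted effect of over 55% in size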
Target sequence (P08659 whole entry, looked up): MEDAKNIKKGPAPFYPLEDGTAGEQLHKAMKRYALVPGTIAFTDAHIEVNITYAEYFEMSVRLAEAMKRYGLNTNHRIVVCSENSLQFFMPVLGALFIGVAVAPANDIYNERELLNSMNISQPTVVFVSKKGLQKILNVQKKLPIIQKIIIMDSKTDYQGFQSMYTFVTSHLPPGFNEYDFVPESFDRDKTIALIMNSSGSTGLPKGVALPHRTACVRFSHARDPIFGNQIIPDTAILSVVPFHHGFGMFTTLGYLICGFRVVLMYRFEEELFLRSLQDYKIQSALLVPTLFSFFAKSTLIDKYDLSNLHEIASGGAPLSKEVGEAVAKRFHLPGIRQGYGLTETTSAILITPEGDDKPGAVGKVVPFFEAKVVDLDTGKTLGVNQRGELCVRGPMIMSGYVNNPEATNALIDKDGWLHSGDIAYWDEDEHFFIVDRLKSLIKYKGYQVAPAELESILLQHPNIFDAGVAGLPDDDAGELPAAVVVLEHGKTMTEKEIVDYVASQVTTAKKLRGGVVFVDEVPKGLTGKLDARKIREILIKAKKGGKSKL
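Purified P. pyralis luciferase, 10 nM final, with Km-level 10 uM D-luciferin and 10 uM ATP in 50 mM Tris acetate pH 7.5, 10 mM Mg acetate, 0.01% Tween-20, 0.05% BSA; 6-point qHTS titration about 60 µM downward; luminescence read.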
The depositor's hits bear a star; ? = inconclusive; · = not tested or not shown; [ ] = remark or other dose. Most compounds without a hit are left out; they make up all but 7.4% or so of the library. Calls follow the shape of the dose curve; as a rule, active = well fitted curve in the direction sought with a large enough effect; inconclusive = small, poorly fitted or top-dose-only effect, or another doubt; inactive = no such curve, though single readings can be large; an effect the other way counts as inactive or inconclusive. Potency is read from the fitted curve at half-maximal effect.

SMILES	NPC1 prom act	Rab9 promoter act	ELG1 genotoxic	SMN2 splice up	FLuc modulator
O=C(CNc1ccc2ccccc2c1)N/N=C/c1ccc(C(=O)O)cc1	8%	2%	3%	12%	27µM*
COC(=O)c1ccc(NC(=O)Nc2cccc(F)c2)cc1	?	1.8µM*	7%	·	4.8µM*
CC(=O)c1cc(C#N)c(SCc2ccccc2C#N)nc1C	0%	3%	0%	13%	15µM*
O=C(COc1ccccc1Cl)Nc1cc(NC(=O)COc2ccccc2Cl)cc(C(=O)O)c1	?	4µM*	?	·	?
COc1cc(Cl)c(C)cc1NC(=O)COC(=O)c1ccc(CN2CCCC2=O)cc1	1%	-5%	1%	·	2%
Cc1ccc(Nc2nnc(-c3ccccc3N)o2)cc1C	3.5µM*	3.5µM*	?	·	2.7µM*
C=CCn1c(SCC(=O)N(CC)C2CCS(=O)(=O)C2)nc2cc(C(=O)O)ccc2c1=O (configuration not stated)	0%	-4%	-4%	·	7%
COc1ccc(NC(=O)c2ccccc2Oc2ccccc2)cc1	3%	1%	5%	·	-10%
O=C1CC(C(=O)N2CCc3ccccc32)CN1c1cccc(C(F)(F)F)c1 (configuration not stated)	-6%	-4%	3%	·	-2%
Clc1cccc(N2CCN(c3ncnc4c3nc3n4CCCC3)CC2)c1	·	·	·	?	19µM*
O=Cc1ccccc1OCc1ccc2c(c1)OCO2	13%	12%	13µM*	·	1.3µM*
CCC(NC(=O)c1ccccc1NC(=O)c1ccc(C)cc1)C(=O)O (configuration not stated)	10%	20%	?	2%	13µM*
COc1cc(/C=N/NC(=S)Nc2cccc(S(=O)(=O)N(C)C)c2)cc(OC)c1O	-3%	0%	-4%	-8%	15µM*
CCC(CC)C(=O)NC1CC(=O)N(c2ccc3c(c2)OCCO3)C1 (configuration not stated)	·	·	·	·	0%
Clc1ccc(Cn2ccc(C3CC3)n2)cc1	8%	-29%	14%	·	?
Cc1ccc(C(=O)Nc2ccn(Cc3ccc(F)cc3)n2)o1	?	?	19%	·	15µM*
O=C(Nc1nc(-c2ccccn2)cs1)C12CC3CC(CC(O)(C3)C1)C2	2.2µM*	3.2µM*	?	11µM*	6.7µM*
Cc1cccc(-n2cc(CNCCc3nc(C)cc(C)n3)c(-c3cccc(F)c3)n2)c1	-7%	-5%	-6%	·	15µM*
Cc1ccc(Cl)c(OCC(=O)Nc2cccnc2)c1	?	8%	?	·	15µM*
Cc1c(-c2nc(N)nc(Nc3ccc(F)cc3)n2)oc2ccccc12	2.2µM*	1.8µM*	2.3µM*	16µM*	?
CCCc1cc(C(=O)N2CCCC(N3CCN(c4ccccc4F)CC3)C2)n(C)n1 (configuration not stated)	-4%	-2%	-8%	·	0%
O=C(O)c1cccc(-n2sc3ccccc3c2=O)c1	1%	1%	0%	·	?
O=C(N/N=C/c1ccc2cccc(OCc3ccccc3)c2n1)c1ccc(Cl)cc1	6%	4%	-10%	-4%	6.7µM*
CC(=O)c1cccc(NC(=O)c2sc(-n3nc(C)c(CCC(C)C)c3C)nc2C)c1	·	·	·	·	-6%
Clc1ccc2oc(-c3ccccc3)nc2c1	-2%	23%	?	?	2.4µM*
SMILES	NPC1 prom act	Rab9 promoter act	ELG1 genotoxic	SMN2 splice up	FLuc modulator
Cc1nc(-c2ccc(C(=O)NCCO)cc2)cs1	3%	25%	?	-8%	?
O=C(CSc1nnc(-c2ccco2)o1)c1ccccc1Cl	17%	?	15%	22%	27µM*
CN(C)/C=C1/C(=O)N(c2ccc([N+](=O)[O-])cc2)N=C1c1ccccc1	?	?	?	10µM*	7.6µM*
COc1ccccc1CNC(=O)C(NS(=O)(=O)c1cccc2nsnc12)C(C)C (configuration not stated)	-1%	-1%	-3%	·	6%
COc1ccc(CCC(=O)N2CCc3ccccc32)cc1	?	?	?	0%	9.5µM*
O=C(Nc1cccc(-n2cnnn2)c1)C1CCCN(Cc2cccc(C(F)(F)F)c2)C1 (configuration not stated)	-3%	-14%	-7%	·	-2%
CC(=O)Nc1ccc(NC(=S)Nc2ccc(F)cc2)cc1	-5%	14%	-4%	12%	-1%
C=CCn1c(=O)c(C(=O)Nc2ccccc2S(N)(=O)=O)c(O)c2ccccc21	2.5µM*	3.2µM*	?	·	?
CNC(=O)c1[nH]nc2c1CCc1cc(OC)ccc1-2	?	5µM*	?	·	17µM*
COc1cc(C(=O)Nc2nc3ccc(S(C)(=O)=O)cc3s2)cc(OC)c1C	0%	1%	-2%	·	-10%
COc1cc(NC(=O)c2ccc3c(c2)C(=O)N(CCC(C)C)C3=O)c(C(=O)O)cc1OC	-2%	3%	-2%	·	?
CCOc1ccc(-c2cn3c(n2)sc2cc(C(=O)NCCCN(CC)CC)ccc23)cc1	·	·	·	·	3%
C=CCc1ccc(OCc2ccc(C(=O)O)o2)c(OC)c1	?	?	?	·	4.8µM*
Clc1ccccc1Nc1nc(-c2ccncc2)nc2ccccc12	-4%	-6%	-3%	·	0%
O=C(Nc1ccc(-c2nc3ccccc3o2)cc1)c1ccc2c(c1)OCO2	·	·	·	-4%	5%
Cc1ccc(C)c(Cn2c(-c3cccs3)nc3ccccc32)c1	·	·	·	-12%	-11%
Cc1ccc2[nH]c3c(NCc4ccccc4)ncnc3c2c1	11%	2%	-1%	·	24µM*
Cc1ccccc1-c1noc(-c2ccccc2F)n1	2.5µM*	2.2µM*	6.5µM*	?	1.9µM*
O=C(NCCc1ccc(Cl)cc1)C1CCN(S(=O)(=O)c2ccc3[nH]ccc3c2)CC1	·	·	·	·	-1%
COc1ccccc1CNc1nc(-c2ccco2)nn1S(=O)(=O)c1ccc2ccccc2c1	·	·	·	·	-9%
NS(=O)(=O)c1ccc2nc(NC(=O)c3ccc4ncsc4c3)sc2c1	22%	21%	8%	·	2.4µM*
COc1cccc(NC(=O)N2CCN(c3cccc(C)c3C)CC2)c1	18%	3%	?	2%	15µM*
Cc1ccc(NC(=O)CN2C(=O)CSc3ccc(S(=O)(=O)N4CCCC4)cc32)c(C)c1	·	·	·	·	-9%
Cc1ccc(NC(=O)C2CC(=O)N(Cc3ccco3)C2)cc1 (configuration not stated)	0%	1%	-1%	·	1%
CC12CCC(=O)N1C(C(=O)Nc1ccc(Br)cc1Cl)CS2 (configuration not stated)	-4%	5%	-9%	·	-2%
SMILES	NPC1 prom act	Rab9 promoter act	ELG1 genotoxic	SMN2 splice up	FLuc modulator
Cc1cc(/C=N/NC(=O)C(O)(c2ccccc2)c2ccccc2)c(C)n1-c1cccc(C(=O)O)c1	0%	1%	-1%	·	-7%
CCCCN(C)CCNC(=O)C1CCN(c2nc3ccc(CC)cc3s2)CC1	·	·	·	10%	12µM*
O=C(COc1cccc2cccnc12)Nc1nccs1	?	4µM*	?	?	12µM*
COC(=O)CNC(=O)[C@@]1(C)C=C[C@@H](Cc2ccccc2)N1C(C)=O	·	·	·	14µM*	·
O=C(COC(=O)C12CC3CC(CC(C3)C1)C2)Nc1ccccc1F	0%	2%	5%	-6%	11µM*
Cc1cc(C)cc(OCC(=O)Nc2ccc(-c3nc4ccccc4o3)cc2)c1	·	·	·	6.3µM*	3%
Cc1ccc(NC(=O)Cn2nc(C)c(S(=O)(=O)N(C)C)c2C)cc1C	-10%	1%	-5%	-1%	1%
O=S(=O)(N/N=C1\CC(c2ccccc2)Oc2ccccc21)c1ccccc1 (configuration not stated)	0%	-7%	-6%	-11%	-10%
